USP2a block – USP2a (human) protease inhibition; 0.01% of 330,000 active; USP2 core, Ub-CHOP2 coupled fluorogenic reporter, 485/531; Potency, µM (top dose mostly 38.3 µM), without a hit: at the top dose activity change, negative = inhibition, hits mostly inhibitors; O75604; AID 463254;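 further: plate controls were DMSO wells for no effect and full inhibition by NEM control for full effect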
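USP2 core (10nM final) preincubated 30min RT with compound in 20mM Tris-HCl pH 8.0, 2mM CaCl2, 2mM beta-mercaptoethanol, 0.05% CHAPS; 25nM Ub-CHOP2 plus 25nM reporter substrate added, fluorescence (Ex485/Em531) read after 60min.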
12-LOX inh – blocks human arachidonate 12S-lipoxygenase; P18054; purified 12hLO, xylenol orange hydroperoxide absorbance; Potency, µM (highest dose often 108 µM), inactives show at the highest dose activity change, negative = inhibition, usual class: inhibitors; 1.1% of 580,000 active; AID 1671190; further: on the % scale 0 is the no-effect control and ±100 the full control effect
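Hydroperoxide product was detected by ferrous iron/xylenol orange as the 573 to 405 nm absorbance ratio. Arachidonic acid at 40 uM (final) was turned over for 30 min at room temperature by 150 nM human 12hLO, pH 7.0 Hepes buffer, after 15 min compound preincubation.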
PTAP TSG101 blk – blocks PTAP/TSG101 interaction to inhibit HIV-1 budding; Q99816; Fluorescence polarization, FITC-PTAP peptide / Tsg101 binding; Potency, µM (top dose mostly 115 µM), inactives show at the highest dose activity change, negative = inhibition, hits mostly inhibitors; 340,000 tested, under 10 active; AID 493005; active means well fitted inhibition curve with a large enough effect in the main read-out, with a control signal flat, not every such curve was filed as active; inconclusive means small, poorly fitted or top-dose-only effect, or effect the other way, or a change in a side signal; inactive means no such curve, though single readings can be large or run the other way; further: % of control where 0% means no effect
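FP read-out: FITC-PTAP peptide, 50 nM final, binding Tsg101 binding domain, 10 uM final; 20 min, r.t.; 10 mM HEPES pH 7.5, 0.15 M NaCl, 0.01% Tween 20, 3 mM EDTA, 0.1 mM TCEP.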
Eya2 phos inh – Eya2 (human) phosphatase inhibition | recombinant Eya2, OMFP fluorescence dephosphorylation (OMFP is methylfluorescein phosphate) | Potency, µM (top dose mostly 76.9 µM), for the others: at the top dose activity, negative = inhibition, actives largely listed as inhibitors | 0.006% of 330,000 active; further: on the % scale 0 is the no-effect control and ±100 the full control effect
Target sequence (O00167 whole entry, looked up): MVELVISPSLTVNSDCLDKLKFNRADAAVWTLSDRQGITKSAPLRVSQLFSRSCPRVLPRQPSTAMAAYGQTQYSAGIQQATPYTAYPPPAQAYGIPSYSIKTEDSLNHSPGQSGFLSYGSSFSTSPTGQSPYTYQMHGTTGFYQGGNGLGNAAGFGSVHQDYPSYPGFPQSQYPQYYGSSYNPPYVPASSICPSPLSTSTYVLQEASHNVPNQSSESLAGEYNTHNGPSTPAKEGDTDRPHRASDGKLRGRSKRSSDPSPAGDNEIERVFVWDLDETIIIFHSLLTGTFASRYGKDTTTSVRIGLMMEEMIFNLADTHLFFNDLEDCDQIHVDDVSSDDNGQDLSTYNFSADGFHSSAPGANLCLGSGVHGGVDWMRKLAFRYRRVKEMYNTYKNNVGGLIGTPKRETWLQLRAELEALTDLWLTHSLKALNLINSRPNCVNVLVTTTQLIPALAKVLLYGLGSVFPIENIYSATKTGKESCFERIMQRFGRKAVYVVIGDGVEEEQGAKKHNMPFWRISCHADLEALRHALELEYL
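Eya2 (0.2 uM) preincubated 10 min at ambient with compound, then OMFP substrate added at 50 uM; 10 min reaction in 50 mM HEPES pH 7.5, 50 mM NaCl, 5 uM MgCl2, 0.05% BSA, 1 mM DTT. Fluorescence read at Ex 485/Em 525 nm.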
The depositor's hits bear a star; u = inconclusive; x = no result given; [ ] = remark or other dose. In the library only some 1.1% were active in any assay of this set; here they are far more common. Unless noted, the call rests on the fitted dose curve; in most records, active means well fitted curve in the direction sought with a large enough effect; inconclusive means small, poorly fitted or top-dose-only effect, or another doubt; inactive means no such curve, though single readings can be large; an effect the other way counts as inactive or inconclusive. Potency means the concentration at half of the fitted maximal effect.

SMILES | USP2a block | 12-LOX inh | PTAP TSG101 blk | Eya2 phos inh
Cc1ccc(C(=O)C(CC(=O)c2ccc(C)c(C)c2)S(=O)(=O)c2ccc(C)cc2)cc1 (stereo unspecified) | x | 12% | x | x
O=C(Nc1ccc(-c2nc3ccccc3s2)cc1)C1CCN(C(=O)c2cccs2)CC1 | x | -9% | x | x
NC(=S)N/N=C1\c2ccccc2-c2c(C(=O)O)cccc21 | 1% | 32µM* | 2% | 16%
Cc1c(Cl)cccc1N(CC(=O)N1CCc2ccccc2C1)S(C)(=O)=O | x | 10% | x | x
Cc1ccc(-c2cc3c(=O)n(CCNC(=O)c4cccc5[nH]ccc45)ccn3n2)cc1C | x | -1% | x | x
Fc1ccc(C2CC(c3ccco3)=Nc3ccccc3S2)cc1 (stereo unspecified) | 1% | 3% | -2% | -7%
S=C(Nc1cccc2ccccc12)N[C@H]1CO[C@H]2[C@@H]1OC[C@H]2OCc1ccccc1 | x | 63µM* | x | x
Oc1ccc(/C=N/N=C/c2ccc(O)c(O)c2)cc1O | -1% | 1.1µM* | -8% | 2%
COc1ccc(CC(NC(=O)c2ccc3c(c2)NC(=O)CCS3)c2ccc(OC)cc2)cc1 (stereo unspecified) | x | -30% | x | x
Cc1ccc(-c2cc(C(=O)Nc3ccccc3C(N)=O)c3ccccc3n2)o1 | x | 6.3µM* | -2% | x
COc1nc(-c2ccccc2)ccc1-c1noc(-c2ccco2)n1 | -2% | 20µM* | -1% | 6%
COc1ccc(/C=C/c2ccc3cccc([N+](=O)[O-])c3n2)cc1OC | x | -3% | x | x
CC(Oc1ccc(Br)cc1)c1nc2c3ccccc3nc(=S)n2[nH]1 (stereo unspecified) | 0% | 3.5µM* | -4% | -5%
CN1c2cccnc2CN(CC2CCCCC2)CC[C@H]1CO | x | 92%[176 µM] | x | x
COc1ccc(/C=C/C(=O)Oc2ccc3oc4ccccc4c3c2)cc1OC | x | 4% | x | x
N#C/C(=C/c1ccccc1OCc1ccccc1)c1cccc(F)c1 | x | -3% | x | x
COc1ccc(CNc2ncc(-c3ccccc3)n2C)c(OC)c1OC | 0% | 2µM* | -2% | 3%
Cc1nn(CCC#N)c2[nH]c(=O)cc(C(F)(F)F)c12 | 2% | -1% | -3% | 14%
CCCC(Oc1ccc(Br)cc1)c1nc2c3cc(OC)c(OC)cc3nc(=S)n2[nH]1 (stereo unspecified) | 13% | u | 0% | 7%
Oc1cccc(/C=N/NC(=S)Nc2cccnc2)c1O | 0% | 45µM* | -1% | 2%
O=S(=O)(c1ccc(Cl)c(C(F)(F)F)c1)N1CCN(CC(O)COCC2CCCO2)CC1 (stereo unspecified) | 0% | 0.56µM* | -6% | 7%
Cc1cccc(N2CCN(CC(=O)NCC3CCCCC3)CC2)c1C | -3% | 0.89µM* | -2% | -4%
O=C(O)/C(=C/c1ccc(Cl)c([N+](=O)[O-])c1)c1ccc(S(=O)(=O)N2CCCCC2)s1 | x | 25µM* | -10% | x
CCn1ccc2cc(C(=O)N3CCC(=O)N(CC4CC4)C(C(C)C)C3)ccc21 (stereo unspecified) | x | -8% | x | x
O=C1NC(c2ccccc2)Nc2c1sc(=S)n2-c1ccccc1 (stereo unspecified) | 0% | 45µM* | -1% | -23%
SMILES | USP2a block | 12-LOX inh | PTAP TSG101 blk | Eya2 phos inh
CCc1ccc(O)c(OC)c1 | x | 4%[176 µM] | x | x
O=C1N(c2ccccc2)c2ccccc2C12CCN(CC1CCCCC1)C2 (stereo unspecified) | x | 3%[6.33 µM] | x | x
CC(=O)NCCNC[C@@H]1C=C(C)[C@H](Cc2nnc(-c3cncn3C)o2)C[C@H]1C(C)C | x | 13%[176 µM] | x | x
Cc1ccc(SCC(=O)Nc2ccc(C(=O)Nc3ccc(O)cc3)cc2)cc1 | 11µM* | u | -1% | -12%
CCOc1cc(/C=C/c2nc3ccccc3s2)ccc1O | x | 40µM* | x | x
Cc1ccccc1C(=O)NC(=S)NCCC1=CCCCC1 | -4% | 22µM* | 2% | -5%
NNC(=S)NCc1ccco1 | 0% | u | -1% | -25%
Cc1cncnc1C1CCN(c2cc(C3CC(N)C3)ncn2)CC1 (stereo unspecified) | x | 14µM* | x | x
